Rows were chosen to be rich in hits. Some 0.28% of all compounds tested hit in one or more screens of this group.
NPYLR7 agonist: activates Aedes aegypti NPYLR7 receptor. hit rate 0.15% among 270,000. activation, % at 10 µM. HEK293T NPYLR7/Galpha15, GCaMP6s calcium fluorescence; in the data active = activation above about 40%;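 also: 0% = vehicle and 100% = reference agonist at the receptor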
mcGAS inh: blocks mouse cGAS activity | AID 1259399 | hit rate 0.15% among 160,000 | recombinant cGAS, Kinase-Glo ATP depletion luminescence | inhibition, % at 12.5 µM | Q8C6L5;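 also: 0% = negative control wells and 100% = reference inhibitor with no enzyme activity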
hcGAS lum: human cGAS inhibition | recombinant h-cGAS, ATP depletion, Kinase-Glo luminescence | hit rate 0.081% among 290,000 | Q8N884 | AID 1259398 | inhibition, % at 12.5 µM;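 also: 0% = vehicle reaction and 100% = reaction without DNA for no activity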
Target sequence (Q8N884 whole entry, looked up): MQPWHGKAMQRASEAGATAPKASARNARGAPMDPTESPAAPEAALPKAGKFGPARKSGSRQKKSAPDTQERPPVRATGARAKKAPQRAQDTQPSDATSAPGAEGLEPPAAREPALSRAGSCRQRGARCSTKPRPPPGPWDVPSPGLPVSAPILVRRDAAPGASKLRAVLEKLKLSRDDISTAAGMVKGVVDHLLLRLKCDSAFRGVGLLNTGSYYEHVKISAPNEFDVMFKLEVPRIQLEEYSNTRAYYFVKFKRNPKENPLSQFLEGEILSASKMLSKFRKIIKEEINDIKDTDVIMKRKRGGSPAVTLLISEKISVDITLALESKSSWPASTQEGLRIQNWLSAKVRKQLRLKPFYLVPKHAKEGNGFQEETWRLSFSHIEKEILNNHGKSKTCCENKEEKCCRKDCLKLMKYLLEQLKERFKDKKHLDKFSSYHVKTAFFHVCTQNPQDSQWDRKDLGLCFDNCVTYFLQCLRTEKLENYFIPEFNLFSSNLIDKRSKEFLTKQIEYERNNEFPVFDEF
* hit, by the source's call; / = not tested or not shown; ! = repeats disagree. Rule as the data show it, unless noted: active = inhibition above about 40%; inactive = the rest.

SMILES | NPYLR7 agonist | mcGAS inh | hcGAS lum
Cc1ccc2c(=O)c3ccccc3n(CCCN)c2c1C | -2 | / | 71*
CC(C)N1CCC(C(=O)NC[C@H]2C[C@H]3C=C[C@H]2C32CC2)CC1 | / | 1 | -4
Cc1ccc(/C=C2\SC(=S)N(CCC(=O)O)C2=O)cc1 | -3 | -1 | 4
Cc1ccccc1/C=C1\Oc2c(ccc3c2CN(C2CCS(=O)(=O)C2)CO3)C1=O (stereo unspecified) | 42 | 9 | 23
CC(C)(C)NC(=O)COc1ccc(-c2ccc(C#N)cc2)cc1 | -1 | / | 4
O=C1/C(=C/c2cc3cc(Br)ccc3o2)Oc2c1ccc(O)c2CN1CCCC1 | 20 | -8 | -8
COCc1nc(N(C)Cc2ccc3nonc3c2)c2cnn(C)c2n1 | 4 | / | -5
Cc1ccc(-c2ccnc3c(C(=O)O)cnn23)o1 | 20 | / | -7
O=C(NCCCn1cnc2ccccc21)C1CCCN1C1=NS(=O)(=O)c2ccccc21 (stereo unspecified) | 4 | / | -6
COc1cc(C(=O)C=Cc2cc(OC)c(O)c([N+](=O)[O-])c2)ccc1O | -8 | / | -7
COc1cccc(C(=O)Oc2ccc3c(c2)O/C(=C\c2ccc(C)o2)C3=O)c1 | -6 | -1 | 0
CC(=O)Nc1ccc(NC(=O)CSc2nc3c(-c4ccccc4)c(C)nn3c(=O)[nH]2)cc1 | 8 | -4 | 29
FC(F)(F)c1cc(-c2cccs2)nc2ncnn12 | 95* | -2 | -5
N#Cc1cc(C(=O)c2cc(Br)ccc2O)cn(-c2ccccc2Cl)c1=O | 42 | / | -5
C=CCNC(=O)c1ccccc1N1CCC(NC(=O)COC)CC1 | -1 | 54* | -7
FC(F)(F)c1ccc(-c2nc3ccc(Cl)cn3c2NCc2ccccc2)cc1 | 47* | -8 | -7
COc1ccc(CN2COc3ccc4c(c3C2)O/C(=C\c2ccncc2)C4=O)cc1 | 23 | -6 | -7
O=C1/C(=C/c2cc3cc(Br)ccc3o2)Oc2c1ccc(O)c2CN1CCN(CCO)CC1 | 72* | -3 | -2
COc1ccc(-c2cc3ccc4c(c3oc2=O)CN(Cc2cccnc2)CO4)c(OC)c1 | -3 | 0 | 1
CC(=O)Nc1sc2c(c1-c1nc3ccccc3s1)CCN(Cc1ccccc1)C2 | 197* | -7 | -3
COc1ccc(S(=O)(=O)NC(C)c2ccncc2)cc1F (stereo unspecified) | 2 | / | -15
Nc1c(S(=O)(=O)O)cc(Nc2cccc3ccccc23)c2c1C(=O)c1ccccc1C2=O | -15 | / | -23
CC(Cn1ccnc1)NC(=O)NCC(C)(C)c1ccccc1F (stereo unspecified) | 0 | / | 43*
COCCN1CC(CO)C2(CCN(C(=O)C3CC=CC3)CC2)C1 (stereo unspecified) | / | -7 | 45*
COC(=O)CCNC(=O)Cn1cnc2ccccc2c1=O | 4 | 0 | 3
SMILES | NPYLR7 agonist | mcGAS inh | hcGAS lum
O=S(=O)(Nc1nc2n(n1)C(c1ccccc1)CC(c1ccccc1)=N2)c1ccccc1 (stereo unspecified) | 25 | -3 | -9
CC(=O)NN1C(=O)/C(=C\c2ccc(O)cc2)SC1=S | 81* | -8 | -8
CN(CC1COc2ccccc2O1)C(=O)CCl (stereo unspecified) | -5 | 54* | -7
COc1ccc(CCNC(=O)c2c(C)noc2-c2ccccc2Cl)cn1 | 10 | -8 | -3
CC(C)N(CCNC(=O)N1CCN(C2CC2)C(=O)C1)C1CC1 | -2 | / | -15
COc1ccc(S(=O)(=O)N2CCCC3(CCNCC3)CC2)cc1OC | -20 | / | 0
CCN1CCc2c(sc(NC(=O)C3=COCCO3)c2-c2nc3ccccc3s2)C1 | 60* | / | 39
Cc1cccc(OCc2nc(CN(CCN(C)C)C(=O)c3ccccc3F)cs2)c1C | 11 | -3 | -5
CCOC(=O)CCC[n+]1c(C)n(N)c2ccccc21 | 1 | / | -2
CC(C)NC(=O)CCN(CC1CCCO1)C(=O)c1cc(-c2cccc(Cl)c2)on1 (stereo unspecified) | / | -6 | -6
CC(C)c1nc(NC(=O)c2[nH]ncc2Br)n(C)n1 | 85* | / | 49*
COc1ccccc1CCNC(=O)c1ccc(Cn2c(C)nc3ccccc32)o1 | 64* | / | -3
O=P1(NNC(=S)Nc2ccccc2)C=C(c2ccccc2)OC(c2ccccc2)=C1 | 3 | / | -17
O=S1(=O)N=C(CSc2ccccc2F)Nc2ccccc21 | -1 | / | -2
O=C(OC[C@H]1O[C@H](OC(=O)c2cc(O)c(O)c(OC(=O)c3cc(O)c(O)c(O)c3)c2)[C@H](OC(=O)c2cc(O)c(O)c(OC(=O)c3cc(O)c(O)c(O)c3)c2)[C@@H](OC(=O)c2cc(O)c(O)c(OC(=O)c3cc(O)c(O)c(O)c3)c2)[C@@H]1OC(=O)c1cc(O)c(O)c(OC(=O)c2cc(O)c(O)c(O)c2)c1)c1cc(O)c(O)c(OC(=O)c2cc(O)c(O)c(O)c2)c1 | -13 | / | 51*
CC(=O)c1cccc(NS(=O)(=O)c2cc(C(=O)Nc3ccccc3C)ccc2C)c1 | 19 | -4 | -3
COc1ccc2c(c1OC)C(=O)N(c1cccc(Cl)c1)C2=O | 10 | / | -7

Bioassay records deposited in PubChem by Fisher Drug Discovery Resource Center.
